Test systems include SK-MEL-2 melanoma; EKVX NSCLC; SN12C renal; UO-31 renal; TK-10 renal; ACHN renal; CAKI-1 renal; A498 renal; CCRF-CEM leukemia; MOLT-4 leukemia; SR leukemia; RPMI-8226 leukemia; OVCAR-8 ovarian; OVCAR-5 ovarian; OVCAR-4 ovarian; SK-OV-3 ovarian; IGROV1 ovarian; OVCAR-3 ovarian; HS 578T breast; NCI/ADR-RES ovarian.
Common to all, as to experiment: NCI-60 one-dose screen, 48 h (100 = growth as untreated, 0 = no growth, -100 = all killed)
Holding throughout (conditions): 10 µM unless noted

The panel holds about 83,000 compounds, 20% with a hit somewhere; the sample as a whole holds those more often.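 Step 1: grow cells in 96-well plates. Step 2: add test compound at a single concentration. Step 3: incubate 48 h. Step 4: record percent growth.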 Values without a mark were called inactive. Calls of active or inactive are those of the source. How the source made its calls: active means growth percent below 10; inactive means the rest.

For `COc1ccc(CCN2C(=O)/C(=C/c3ccc(C4Oc5ccccc5C5CC(c6ccccc6)=NN54)cc3)SC2=S)cc1` (stereo not given), the growth is 103% with SK-MEL-2 melanoma; 97.4% with EKVX NSCLC; 101% with SN12C renal; 80.7% in the test with UO-31 renal; 104% with TK-10 renal; 102% with ACHN renal. For the same compound, the growth is 89.8% in the test with CAKI-1 renal; 115% in the test with A498 renal; 36.6% with CCRF-CEM leukemia; 100% in the test on MOLT-4 leukemia; 105% in the test with SR leukemia; 96% in the test with RPMI-8226 leukemia. The growth with OVCAR-8 ovarian was 108%; in the test with OVCAR-5 ovarian, 103%; with OVCAR-4 ovarian, 109%; in the test with SK-OV-3 ovarian, 103%; in the test on IGROV1 ovarian, 100%; with OVCAR-3 ovarian it was 105%. Further, the growth in the test with HS 578T breast is 103%; in the test with NCI/ADR-RES ovarian it was 110%.

With `C/C(=N\O)[C@@H]1CC[C@]2(CO)CC[C@]3(C)[C@H](CC[C@@H]4[C@@]5(C)CCCNC(C)(C)[C@@H]5CC[C@]43C)[C@@H]12`, the growth with SK-MEL-2 melanoma was 95.2%; with EKVX NSCLC, 92.7%; in the test with SN12C renal, 85.4%; with UO-31 renal it was 69.3%; in the test on TK-10 renal, 109%; in the test with ACHN renal, 98.6%. For the same compound, the growth was 79.4% with CAKI-1 renal; 107% in the test on A498 renal; 58.9% in the test on CCRF-CEM leukemia; 33.3% in the test on MOLT-4 leukemia; 12.5% in the test on SR leukemia; 53.4% in the test with RPMI-8226 leukemia. The growth with OVCAR-8 ovarian is 91.2%; with OVCAR-5 ovarian, 88.5%; in the test with OVCAR-4 ovarian, 77.2%; in the test with SK-OV-3 ovarian, 105%; with IGROV1 ovarian it was 65.2%; with OVCAR-3 ovarian it was 80.3%. Moreover, the figures for the growth with HS 578T breast and with NCI/ADR-RES ovarian were 84.3% and 96.6%, respectively.

For the compound `COc1ccc2c(c1)c(-c1nc(-c3c[nH]c4ncccc34)cs1)cn2CCO`, the growth in the test with SK-MEL-2 melanoma was 48.7%; in the test on EKVX NSCLC, 34.9%; in the test on SN12C renal it was 63.5%; in the test on UO-31 renal, 16.1%; in the test on TK-10 renal it was 58.3%; in the test on ACHN renal, 26.7%. Moreover, the growth with CAKI-1 renal is 35.5%; in the test with A498 renal it was -0.474% (active); with CCRF-CEM leukemia, 41.3%; in the test on MOLT-4 leukemia, 55%; in the test on SR leukemia, 37.8%; in the test on RPMI-8226 leukemia it was 39.9%. In addition, the growth with OVCAR-8 ovarian is 56.2%; in the test with OVCAR-5 ovarian, 68.2%; in the test with OVCAR-4 ovarian it was 42.1%; in the test on SK-OV-3 ovarian, 30%; in the test with IGROV1 ovarian, 43.4%; in the test on OVCAR-3 ovarian, 78.7%. The growth in the test with HS 578T breast is 33.5%; in the test on NCI/ADR-RES ovarian, 76%.

Take `CN1CCN(c2ccc(NC(=O)c3cncnc3Nc3ccc(OCc4cccc(F)c4)c(Cl)c3)cc2)CC1`: the growth with SK-MEL-2 melanoma is 120%; in the test on EKVX NSCLC it was 98.6%; in the test on SN12C renal it was 63.9%; in the test on UO-31 renal, 25%; in the test on TK-10 renal, 103%; in the test on ACHN renal, 89.3%. Further, the growth was 81.5% in the test on CAKI-1 renal; 70.8% in the test with A498 renal; 16.2% in the test on CCRF-CEM leukemia; 6.75% (active) in the test on MOLT-4 leukemia; 14.9% in the test with SR leukemia; 70.2% with RPMI-8226 leukemia. The growth is 76.7% with OVCAR-8 ovarian; 76.3% in the test on OVCAR-5 ovarian; 72.1% in the test with OVCAR-4 ovarian; 103% in the test on SK-OV-3 ovarian; 91.6% with IGROV1 ovarian; 81.7% in the test with OVCAR-3 ovarian. Besides, the growth is 75% with HS 578T breast and 75.2% with NCI/ADR-RES ovarian.

As to `Cc1ccc(C)c2c(C)c(C(=O)Nc3cccc(-n4cccn4)c3)oc12`, the growth is 66.3% [50 µM] in the test with SK-MEL-2 melanoma; 53.8% [50 µM] in the test with EKVX NSCLC; 70% [50 µM] with SN12C renal; 40.7% [50 µM] in the test on UO-31 renal; 82.1% [50 µM] in the test with TK-10 renal; 64.9% [50 µM] with ACHN renal. The growth with CAKI-1 renal is 44.6% [50 µM]; in the test on A498 renal it was 55.6% [50 µM]; with CCRF-CEM leukemia, 42.4% [50 µM]; in the test on MOLT-4 leukemia it was 42.2% [50 µM]; in the test on SR leukemia, 56.7% [50 µM]; with RPMI-8226 leukemia, 43.8% [50 µM]. Further, the growth in the test on OVCAR-8 ovarian was 42.4% [50 µM]; with OVCAR-5 ovarian, 93.6% [50 µM]; in the test with OVCAR-4 ovarian it was 50.4% [50 µM]; with SK-OV-3 ovarian it was 111% [50 µM]; in the test on IGROV1 ovarian it was 76.3% [50 µM]; in the test with OVCAR-3 ovarian, 82% [50 µM]. For the same compound, the growth in the test on HS 578T breast is 81.1% [50 µM]; with NCI/ADR-RES ovarian, 54.3% [50 µM].

As for `Cc1ccc(/C=C/C(=O)Nc2ncc(Cc3ccc(F)cc3)s2)o1`, the growth in the test with SK-MEL-2 melanoma is 46.9%; with EKVX NSCLC, 48.5%; in the test with SN12C renal, 66.3%; in the test with UO-31 renal, 40.4%; with TK-10 renal, 61.9%; with ACHN renal, 56.3%. For the same compound, the growth is 35.4% with CAKI-1 renal; 27.3% in the test with A498 renal; 45.1% in the test on CCRF-CEM leukemia; 35% in the test on MOLT-4 leukemia; 18.9% in the test on SR leukemia; 54.2% with RPMI-8226 leukemia. Besides, the growth in the test with OVCAR-8 ovarian was 77.6%; in the test with OVCAR-5 ovarian it was 64.1%; in the test with OVCAR-4 ovarian, 85.4%; with SK-OV-3 ovarian it was 64.6%; in the test with IGROV1 ovarian it was 54.1%; in the test with OVCAR-3 ovarian it was 36.9%. The growth is 49.2% in the test with HS 578T breast and 55.7% with NCI/ADR-RES ovarian.

Consider `C=C(c1ccc(OC)c(/C=C/C(=O)c2ccc3c(c2)OCO3)c1)c1cc(OC)c(OC)c(OC)c1`, for which the growth was 32.1% with SK-MEL-2 melanoma; 23.4% in the test with EKVX NSCLC; 8.55% (active) in the test on SN12C renal; 23.4% in the test on UO-31 renal; 23% with TK-10 renal; -26.5% (active) in the test with ACHN renal. Also, the growth with CAKI-1 renal is 11.6%; in the test with A498 renal, 17.7%; with CCRF-CEM leukemia, 13.3%; in the test on MOLT-4 leukemia, 11.1%; with SR leukemia it was 6.41% (active); in the test with RPMI-8226 leukemia, 11.7%. Also, the growth is 6.09% (active) in the test with OVCAR-8 ovarian; 36.6% in the test with OVCAR-5 ovarian; 38.9% with OVCAR-4 ovarian; 27.4% in the test on SK-OV-3 ovarian; 35.2% in the test with IGROV1 ovarian; 1.16% (active) with OVCAR-3 ovarian. Also, the growth was 40.8% with HS 578T breast and 5.57% (active) in the test on NCI/ADR-RES ovarian.
